Source: PubChem BioAssay AID485346 (Sanford-Burnham Center for Chemical Genomics, 2010)
The campaign covered roughly 330,000 compounds. About 10,000 (3%) were called active. This is one part of a sample in which actives are shown more often than they occur. Unmarked numbers belong to inactive results.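 How the source made its calls: active means inhibition of at least 50% at 8 µM in the primary screen; inactive means the rest.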

target: Protein Mdm4 (Homo sapiens) + E3 ubiquitin-protein ligase Mdm2 (Homo sapiens) (UniProt O15151+Q00987); assay: disruptors of Mdm2/MdmX RING complex – cell-based, luminescence, split luciferase, SaOS-2, uHTS, primary screen (AID 485346); details: SaOS-2 split-luciferase Mdm2/MdmX complementation, at 8 µM, stronger effect = higher value
Sequence (O15151 whole entry, looked up): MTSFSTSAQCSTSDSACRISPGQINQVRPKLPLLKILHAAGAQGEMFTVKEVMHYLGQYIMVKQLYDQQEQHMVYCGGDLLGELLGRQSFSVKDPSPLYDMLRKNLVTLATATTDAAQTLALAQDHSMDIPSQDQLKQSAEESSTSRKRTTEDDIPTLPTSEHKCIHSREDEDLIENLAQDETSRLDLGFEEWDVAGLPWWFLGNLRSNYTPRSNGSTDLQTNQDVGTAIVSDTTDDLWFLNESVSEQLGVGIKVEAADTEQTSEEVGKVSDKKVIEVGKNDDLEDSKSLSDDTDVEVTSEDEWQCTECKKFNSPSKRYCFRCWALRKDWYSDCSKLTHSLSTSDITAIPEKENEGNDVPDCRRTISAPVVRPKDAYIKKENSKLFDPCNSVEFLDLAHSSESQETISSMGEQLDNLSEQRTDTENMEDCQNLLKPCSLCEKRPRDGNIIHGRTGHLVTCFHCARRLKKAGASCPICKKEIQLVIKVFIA
Sequence (Q00987 whole entry, looked up): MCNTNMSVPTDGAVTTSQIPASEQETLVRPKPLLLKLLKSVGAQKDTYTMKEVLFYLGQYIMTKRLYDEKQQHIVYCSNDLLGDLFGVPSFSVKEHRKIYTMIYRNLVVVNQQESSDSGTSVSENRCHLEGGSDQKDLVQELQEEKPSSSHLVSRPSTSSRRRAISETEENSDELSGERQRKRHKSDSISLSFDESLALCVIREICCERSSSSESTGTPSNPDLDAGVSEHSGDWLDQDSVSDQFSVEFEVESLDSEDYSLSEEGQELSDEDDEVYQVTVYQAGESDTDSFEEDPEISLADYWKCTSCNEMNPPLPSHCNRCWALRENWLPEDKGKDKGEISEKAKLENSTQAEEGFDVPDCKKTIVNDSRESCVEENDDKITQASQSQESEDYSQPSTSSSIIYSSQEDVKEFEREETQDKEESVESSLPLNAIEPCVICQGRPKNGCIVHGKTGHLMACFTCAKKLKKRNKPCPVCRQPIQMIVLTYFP

| Compound | inhibition |
| --- | --- |
| COc1cc(/C=N/NC(=O)c2cc(-c3ccccc3C)nc3ccccc23)cc(OC)c1O | -4.47% |
| Nc1nc(NC(=O)/C=C/c2ccc(F)cc2)nn1-c1ccccc1 | 36.3% |
| CN1CCC(N(C)S(=O)(=O)c2ccc(NC(=O)c3cccc(C#N)c3)cc2)CC1 | -11.1% |
| CC(C)=CC(=O)Nc1nnc(-c2ccc(F)cc2)s1 | 80% (active) |
| Cc1ccc(C(=O)NNC(=O)c2ccc3c(c2)OCCO3)cc1 | -59.9% |
| CCc1ccc(N(CC)c2ncnc3nc[nH]c23)cc1 | 63% (active) |
| COc1cc(C(=O)NCc2nnc(SCC(=O)Nc3nc4ccc(C)cc4s3)o2)cc(OC)c1OC | 53.5% (active) |
| Cc1ccc2nc(-c3ccncc3)cc(C(=O)Nc3ccc(OC(F)F)cc3)c2c1 | 37.3% |
| Cc1c(-c2ccccc2)cn2c1-c1ccc(C)n1CC2 | -3.59% |
| CC(=O)Nc1ccc(CN2CCN(Cc3ccc(F)c(F)c3)C(CCO)C2)cc1 (stereo not drawn) | -4.68% |
| CC1CC(=S)Nc2ccccc2N1Cc1ccccc1 (stereo not drawn) | 18.7% |
| O=c1c2ccccc2nc2n1C(CSCc1cccc(C(F)(F)F)c1)CS2 (stereo not drawn) | 0.237% |
| COc1ccccc1N(CC(=O)N/N=C(\C)c1ccccc1O)S(=O)(=O)c1ccc(C)cc1 | 52.3% (active) |
| CCc1ccc(NC2Nc3cc(C)nn3S2)cc1 (stereo not drawn) | -161% |
| CCn1c2ccccc2c2cc(NC(=O)COC(=O)c3cc(S(=O)(=O)N4CCCCC4)ccc3Cl)ccc21 | 17.9% |
| COc1ccc(Cn2c(=S)[nH]c3cc(C(=O)N4CCCCC4)ccc3c2=O)cc1 | 14.8% |
| COc1ccc(C(=O)NC(=S)NNC(=O)c2c(-c3ccccc3)noc2C)cc1 | 14.7% |
| CC(=N\NC(=O)c1cc(Br)ccc1O)/C(=N/O)C(=O)Nc1ccccc1 | 36.7% |
| Nc1nonc1-n1nnc(C(=O)N/N=C/c2ccccc2O)c1CN1CCCC1 | 52.8% (active) |
| COc1ccc(-c2cc(C(=O)N/N=C/c3cccnc3)c3ccccc3n2)c(OC)c1 | -12.7% |

| Compound | inhibition |
| --- | --- |
| CSCC[C@H](NC(=O)NC1CCCC1)C(=O)O | -12.4% |
| Cc1ccc(C(=O)NCCc2nnc(SCC(=O)Nc3cccc(C(=O)O)c3)n2C)cc1 | -17.8% |
| COc1ccc(S(=O)(=O)Nc2ccc3cn[nH]c3c2)cc1[N+](=O)[O-] | 0.751% |
| O=C(COC(=O)c1ccccc1)c1ccc2c(c1)OCCO2 | 35.8% |
| O=C(OCCN1CCOCC1)C1(c2ccccc2)CCCCC1 | -8.86% |
| Oc1cccc(/C=N/Nc2ccc(Cl)nn2)c1O | 68.6% (active) |
| CS(=O)(=O)c1ccc(Cl)c(NC(=O)COC(=O)c2ncc(Cl)c(Cl)c2Cl)c1 | 13.8% |
| Cc1ccc(NC(=O)Nc2ccccc2)c(Br)c1 | -41.3% |
| CCc1ccccc1NC(=O)c1ccc2c(c1)CCN2S(C)(=O)=O | 24.8% |
| CC1=C(C(N)=O)C(c2ccc(F)cc2)n2nc(CCCO)nc2N1 (stereo not drawn) | 1.82% |
| O=C(CN1CCCCCC1)NCCN1C(=O)S/C(=C\c2ccccc2Cl)C1=O | 3.22% |
| Cc1ccc(OCC(O)CN2CCN(CC(O)COc3ccc(C)cc3Cl)CC2)c(Cl)c1 (stereo not drawn) | 73.5% (active) |
| CN1CCc2ccccc2C1Cc1ccccc1NC(=O)c1sc2ccccc2c1Cl (stereo not drawn) | 12.4% |
| COc1ccc(C2CC(c3cccs3)=NN2c2ccc(F)cc2)cc1OC (stereo not drawn) | -3.01% |
| COc1ccc(/C=C2/SC(=O)N(CCCCCC(=O)Nc3ccccc3C(=O)O)C2=S)cc1 | -4.65% |
| Cc1cccc2cc(CN(Cc3nnnn3Cc3ccccc3)C3CCCC3)c(=O)[nH]c12 | 13.2% |
| Cc1sc(NC(=O)C2=COCCO2)c(C#N)c1C | -49.9% |
| CCOc1cc2[nH]c(=S)n(Cc3ccc(C(=O)NCCOC)cc3)c(=O)c2cc1OCC | 19.2% |
| O=C(CCC(=O)N1CCCC1)Nc1ccc([N+](=O)[O-])cc1 | 8.85% |
| C=CCC[C@@H](Cc1ccc(F)cc1)C(=O)O[C@H](CNC(=O)[C@H](CC=C)CC(=O)N(CCO)Cc1ccccc1)c1ccccc1 | 66.9% (active) |

| Compound | inhibition |
| --- | --- |
| Cc1ccc(S(=O)(=O)c2c(COC(=O)c3cccc(Cl)c3)c(-c3ccccc3)nn2C)cc1 | 7.27% |
| CC1CCN(C(=O)c2ccc(CSc3ccc(Cl)cc3)cc2)CC1 | -14.2% |
| CCCCCCCCCCOC(=O)C[N+](C)(C)CC1CCCCC1O (stereo not drawn) | 23.5% |
| NS(=O)(=O)c1ccc(N=Nc2c(O)[nH]c3ccc(Br)cc23)cc1 | 53.6% (active) |
| COc1ccccc1CN(C)C(=O)C1(c2ccc(Cl)cc2)CC1 | 14.8% |
| CCc1cccc(NC(=O)CCC(=O)O)c1 | 3.13% |
| COc1ccc(OC)c(NC(=O)c2sc3nc(C)cc(C)c3c2N)c1 | 58.3% (active) |
| COc1ccc(-c2nn(C)c(=O)c3ccccc23)cc1NC(=O)COc1ccccc1 | 70.8% (active) |
| CN(CCC#N)c1ncnc2scc(-c3ccccc3)c12 | 21.2% |
| O=C(Cn1c2[n+](c3ccc(C(F)(F)F)cc31)CCCCC2)Nc1c(F)cccc1F | 13% |
| CCOCCCNC(=O)C(NC(=O)c1ccc(=O)[nH]c1)c1ccc(Cl)cc1 (stereo not drawn) | -20.6% |
| CC1(C)C[C@H]2C3=CCC4[C@@]5(C)CC[C@H](O)[C@](C)(CO)C5CC[C@@]4(C)[C@]3(C)C[C@@H](O)[C@@]2(CO)[C@@H](O)[C@@H]1O (stereo partly drawn) | 17.8% |
| CCSc1nc(=S)n(CC)c(C)c1C(C)=O | 14.7% |
| COc1cccc(CNCCc2c[nH]c3ccccc23)c1OCc1ccccc1F | 92.8% (active) |
| C=CCC(CC=C)(C(N)=O)c1ccccc1 | 11.4% |
| CC(OC(=O)c1cc2ccccc2o1)C(=O)Nc1ccc(N2CCOCC2)cc1 (stereo not drawn) | 11.3% |
| Cc1ccc(S(=O)(=O)N2CCC(N3CCCCCC3)CC2)cc1 | 1.35% |
| COc1cc2[nH]c(=S)n(CCN3CCCCC3C)c(=O)c2cc1OC (stereo not drawn) | 39.9% |
